Compound activity from PubChem BioAssay.
Only some compounds are listed: those with a hit (about 0.52% of all), similar ones and a draw of the others.
GAA inhib: inhibitors of human lysosomal alpha-glucosidase; P10253; purified human GAA, 4-MU-alpha-glucoside fluorescence; Potency, µM (series often up to 76.9 µM), without a hit: at the top dose activity change, negative = inhibition, most hits filed as inhibitors; 200,000 compounds, 0.005% hits; AID 1466;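 further: plate controls were uninhibited enzyme wells for no effect and no-enzyme background for full effect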
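Activity normalized between no-enzyme (basal) and enzyme-only wells. Conditions: 4 nM human enzyme, 400 uM fluorogenic substrate, citrate/phosphate pH 5.0 with Tween-20, 20 min room temperature, compounds up to 77 uM.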
aGlu spleen mod: inhibitors or activators of human alpha-glucosidase in spleen homogenate; P10253; human spleen homogenate, 4-MU-alpha-glucoside fluorescence; Potency, µM (top dose mostly 79.9 µM), for inactives: at the top dose activity change, negative = inhibition, usual class: inhibitors; 240,000 compounds, 0.006% hits; AID 2112;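 further: 0% = enzyme with vehicle and -100% = no enzyme basal signal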
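AC50 values come from Hill-equation fits of concentration-response data, normalized to no-enzyme and full-activity controls. Enzyme source: 1 ug human spleen homogenate; 1 mM fluorogenic 4-MU glucoside, pH 5.0 citrate buffer, 37 C, 40 min.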
N370S GC mod: N370S glucocerebrosidase modulation, Gaucher chaperone candidate. P04062. N370S GC spleen homogenate, 4MU-glucoside fluorescence. AID 2101. 330,000 compounds, 0.092% hits. Potency, µM (top dose mostly 59.4 µM), for the others: at the highest dose activity change, negative = inhibition, actives largely listed as inhibitors;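 further: 0% = full enzyme activity and -100% = no enzyme basal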
KinaseGlo FLuc: blocks Kinase-Glo luciferase, a counter-screen artifact. 200,000 compounds, 0.28% hits. Q27757. Potency, µM (titrated, usually from 38.3 µM), for inactives: at the highest dose activity change, negative = inhibition, actives largely listed as inhibitors. Kinase-Glo luciferase, ATP luminescence, 8 min; further: nearly all actives have a fitted effect of over 60% in size
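Kinase-Glo luciferase light output from ATP and luciferin was measured with 10 uM ATP, within the enzyme's linear range. Buffer: 50 mM imidazole pH 7.2, 50 mM KCl, 7 mM MgCl2, 0.01% Tween 20, 0.05% BSA; luminescence read after 8 min at ambient temperature.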
GAA glycogen mod: inhibitors or activators of human alpha-glucosidase glycogen cleavage; recombinant GAA, glycogen substrate, Amplex Red glucose oxidase fluorescence; AID 2100; 300,000 compounds, 0.38% hits; Potency, µM (highest dose often 76.4 µM), without a hit: top-dose activity change, negative = inhibition, hits mostly inhibitors;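 further: 0% = full enzyme reaction and -100% = no-enzyme basal signal; the screen sought inhibitors and activators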
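qHTS, 1536-well; enzyme 4 nM final; cpd up to 77 uM; substrate bovine liver glycogen 30 ug; 50 mM citrate/phosphate pH 5.0, 0.01% Tween-20; 37 C, 40 min; Amplex Red detection 45 min RT; Hill fit → AC50.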
LMNA splice mod: changes lamin A minigene splicing in HeLa cells; HeLa LMNA splicing GFP/RFP minigene ratio, 48 h; Potency, µM (series often up to 46.1 µM), for inactives: at the highest dose ratio change, negative = inhibition, hits mostly inhibitors; 200,000 compounds, 0.01% hits; active means well fitted inhibition curve with a large enough effect in the signal ratio, with a control signal flat, not every such curve was filed as active; inconclusive means small, poorly fitted or top-dose-only effect, or effect the other way, or a change in a side signal; the % refers to the signal ratio
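S3 HeLa stable clones carrying a lamin A-EGFP splicing minigene plus DsRed2 were seeded at 600 cells/well in Opti-MEM with 2% FBS, pin-dosed and incubated 48 h at 37°C. Acumen cytometry (488 nm) gave the GFP/RFP total-intensity ratio.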
* hit, by the source's call; ? = inconclusive; . = no result given; [ ] = dose if it differs, or a comment. Unless noted, the call rests on the fitted dose curve; in most records, active means well fitted curve in the direction sought with a large enough effect; inconclusive means small, poorly fitted or top-dose-only effect, or another doubt; inactive means no such curve, though single readings can be large; an effect the other way counts as inactive or inconclusive. Unless noted, on the % scale 0 is the no-effect control and ±100 the full control effect; potency means the concentration at half of the fitted maximal effect.

SMILES | GAA inhib | aGlu spleen mod | N370S GC mod | KinaseGlo FLuc | GAA glycogen mod | LMNA splice mod
O=C(CSc1nccn1-c1ccc(F)cc1)Nc1ccc(OC(F)(F)F)cc1 | . | . | . | . | . | 13.1%[46 µM]
CC(=O)Nc1ccc(NC(C)=O)s1 | 1.7% | -7.8% | -11.4% | -0.7% | 8.91µM* | 9.1%
N[C@@H](Cc1c[nH]c2ccc([N+](=O)[O-])cc12)C(=O)O | . | . | . | -3.7%[7.66 µM] | . | .
CC(=O)Nc1ccc(-c2ccccc2)s1 | 1.7% | -6.2% | -2.5% | -1.8% | 4.3% | 10.0%
CCC(C)(C)n1nnnc1C(c1ccc2ncccc2c1)N1CCN(c2ccc(O)cc2)CC1 (stereo unspecified) | . | 2.8% | ? | . | 1.41µM* | .
C#CCOCCOCCOCCNc1nc(N2CCN(C(=O)CCCCCCCCCCNC(=O)[C@H](CCCCN)n3cc(C)nn3)CC2)nc(N2CCN(C(=O)CCCCCCCCCCNC(=O)[C@H](CCCN=C(N)N)n3cc(C[C@@H](C)CC)nn3)CC2)n1 | . | . | 7.94µM* | . | . | .
COc1cc(C(=O)NNc2nc3cc4c(cc3s2)OCO4)cc(OC)c1OC | -4.6%[15.4 µM] | 0.8% | 3.0% | 0.5% | 25.1µM* | ?
COC(=O)C(NC(C)=O)(Nc1sc2c(c1C(N)=O)CCCC2)C(F)(F)F (stereo unspecified) | 1.2% | -4.1% | 6.3% | -0.4% | 20µM* | 0.8%
CCOc1ccc(Nc2nc(Cc3nnc(SCC(=O)NCC4CCCO4)n3C)cs2)cc1 (stereo unspecified) | -2.9% | -8.2% | 3.8% | 1.3% | 11.2µM* | 0.6%
COc1ccc(Br)cc1C(=O)Nc1cccc2ccc(C)nc12 | . | . | . | . | -4.0%[76.3 µM] | .
COc1cc(/C=N/N2C(=O)CSC2=S)ccc1O | 1.0% | 0.6% | -22.6% | -2.7% | 31.6µM* | 7.1%
Cc1cc(=O)n(-c2ccc(O)cc2)[nH]1 | 2.9% | -5.2% | -2.1% | 3.1% | 14µM* | 8.2%
COc1cc(C2C(C#N)=C(C)NC3=C2C(=O)CC(C)(C)C3)cc(OC)c1O (stereo unspecified) | -8.3% | -1.6% | -3.0% | -0.9% | 12.5µM* | 2.7%
COc1cc(OC)cc(C(=O)NNc2nc3cc4c(cc3s2)OCO4)c1 | -2.0%[15.4 µM] | -1.6% | -4.6% | 0.4% | ? | -3.5%
COc1ccc(-n2cc(CNCCc3nc(C)cc(C)n3)c(-c3ccccc3Cl)n2)cc1 | 13.5% | -6.0% | ? | -3.8% | 5.6% | .
CCOc1ccc(CCNC(=O)c2nn(-c3ccc(OC)cc3)c(=O)c3c2c2ccccc2n3C)cc1OCC | . | . | . | . | -1.2%[76.3 µM] | .
Oc1ccc(/C=N/Nc2cc(N3CCCC3)nc(N3CCCC3)n2)cc1 | -11.3% | -10.3% | -16.8% | 0.0% | 24.9µM* | -11.5%
CC1CCC2C(=O)N3C(CCC(C)[C@H]3c3cccc(N4CCCC4=O)c3)C(=O)N2C1c1cccc(N2CCCC2=O)c1 (stereo partly specified) | . | -1.2%[17.4 µM] | 24.9%[12.8 µM] | . | . | .
CCC(=O)N1CCc2cc(S(=O)(=O)NC(C(=O)NCCc3ccc(Cl)cc3)C(C)C)ccc21 (stereo unspecified) | . | . | . | . | 7.0%[76.3 µM] | .
CCCC12CN3CC(C)(CN(C1)C3c1cn(CC)c3ccccc13)C2=O (stereo unspecified) | . | . | . | . | -3.1%[76.3 µM] | .
CCCCNc1nc(SC)nc2nc[nH]c12 | . | . | . | -1.8%[7.66 µM] | . | .
CCOC(=O)/C(=N\Nc1cccc(C(F)(F)F)c1)N1CCOCC1 | -4.2% | -1.9% | -1.6% | -0.6% | ? | 19.6%[46 µM]
Cc1cccc(C)c1OCC(=O)N(Cc1ccccc1F)C1CCS(=O)(=O)C1 (stereo unspecified) | . | . | . | . | 0.3%[76.3 µM] | .
CCCN1CCN(CCCNC(=O)c2ccc3c(c2)sc2nc(-c4ccc(C)cc4)cn23)CC1 | . | . | . | . | 9.6%[76.3 µM] | -3.4%[46 µM]
c1ccc(CCn2nnnc2C(c2cccnc2)N2CCN(c3ccccc3)CC2)cc1 (stereo unspecified) | -4.1% | -3.9% | -5.0% | 1.8% | 3.0% | 3.9%
COc1ccccc1CNc1n[nH]c(NCc2ccccc2OC)n1 | -10.7% | 4.6% | -2.0% | 6.2% | 24.9µM* | 4.6%
Cc1cc(-c2ccc(N=Nc3cc(S(=O)(=O)O)c4ccccc4c3N)c(C)c2)ccc1N=Nc1cc(S(=O)(=O)O)c2ccccc2c1N | . | -12.1% | ? | . | . | .
CN1C(C(=O)Nc2ccccn2)C(=O)c2sc(Cl)cc2S1(=O)=O (stereo unspecified) | . | . | . | . | . | -14.7%
